The structures appear in SMILES notation. Screen size: about 650,000 compounds; about 5,900 (0.91%) were called active. The list comes from a sample in which actives are over-represented; it also holds similar structures and randomly drawn compounds. Unmarked numbers belong to inactive results. Cut-off read from the data, not from the text of the source: active = inhibition above about 50%; inactive = the rest.

A word on the inhibition: it is the relative decrease from the control value, in per cent.

Chain of Microphthalmia-associated transcription factor (Homo sapiens) (O75030 whole entry, looked up): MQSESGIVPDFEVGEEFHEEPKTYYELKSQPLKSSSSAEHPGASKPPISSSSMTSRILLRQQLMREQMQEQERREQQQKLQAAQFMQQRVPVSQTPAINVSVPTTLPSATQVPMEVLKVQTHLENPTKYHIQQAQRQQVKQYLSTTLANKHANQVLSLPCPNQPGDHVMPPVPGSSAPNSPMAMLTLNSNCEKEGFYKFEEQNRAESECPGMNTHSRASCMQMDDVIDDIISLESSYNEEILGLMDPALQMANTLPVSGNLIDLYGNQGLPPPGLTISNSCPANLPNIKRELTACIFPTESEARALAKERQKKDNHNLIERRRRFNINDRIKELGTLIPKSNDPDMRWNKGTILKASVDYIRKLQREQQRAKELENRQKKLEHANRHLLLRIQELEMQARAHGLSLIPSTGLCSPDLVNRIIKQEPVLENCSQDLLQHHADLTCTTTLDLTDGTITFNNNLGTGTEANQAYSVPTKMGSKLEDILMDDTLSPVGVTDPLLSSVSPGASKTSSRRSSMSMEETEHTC

This assay concerns the target Microphthalmia-associated transcription factor (Homo sapiens) (UniProt O75030). The assay is described as follows: MITF inhibitors, primary screen, biochemical, AlphaScreen, human (AID 1259374).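 Note: 0% = vehicle wells with protein.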 The note with it: AlphaScreen MITF homodimerization, bead proximity signal; at 2.6 µM; active compounds read high. Background: Alpha assays give light when donor and acceptor beads are brought close together.
Take `CCN1CCN(CCOCCOc2ccccc2OCc2ccccc2)CC1`: the inhibition was 80.8% (active).

For `N#Cc1cc2cc3c(cc2nc1SCC(=O)Nc1nccs1)OCO3`, the inhibition is 5.9%.

For the compound `O=C(COc1ccccc1)NCc1cccnc1`, the inhibition is -5.7%.

`COc1cccc(CN2CCOCC2)c1OC`: the inhibition was -5.85%.

In the case of `COc1ccccc1OCCOCCOc1ccccc1OC`, the inhibition is -12.3%.

For the compound `N#Cc1c(-n2ncnc2-c2ccccc2)sc2c1CCCC2`, the inhibition was -14.9%.

For the compound `Cc1sc(NC(=O)c2ccco2)c(C(c2ccccn2)N2CCN(C)CC2)c1C` (stereo not drawn), the inhibition was 12.4%.

On to `O=C(NCCc1ccc(O)cc1)C1CCN(c2ccc(Nc3ccc4ncccc4c3)nn2)CC1`, for which the inhibition is 14.1%.

For `O=C(c1ccccc1)c1cccc(NC(=O)C2CCCCC2)c1`, the inhibition was -1.02%.

Consider `Cc1ccc(C2CC(c3ccc(Br)cc3)=NN2C(=O)CSc2nnc(CNC(=O)COc3ccccc3)n2C)cc1` (stereo not drawn), for which the inhibition was -9.25%.

Regarding `CCc1ccccc1NC(=O)c1ccc(F)c(S(=O)(=O)NCc2ccc3c(c2)OCO3)c1`, the inhibition is 10.2%.

On to `COc1ccc(NC(=O)CN2CCN(S(=O)(=O)c3cc(Cl)ccc3OC)CC2)c(OC)c1`, for which the inhibition was 6.53%.

On to `Cc1cccc(NC(=O)c2sc3nc4c(cc3c2N)CCC4)c1C`, for which the inhibition was 21.2%.

In the case of `CCOc1ccc(-c2cc(N)n(S(=O)(=O)c3ccc(C)cc3)n2)cc1`, the inhibition is -6.9%.

For the compound `Cc1cccc(NC(=O)CNCCN2CCCCC2)c1C`, the inhibition is 62.5% (active).

For the compound `C=CCc1cc(C)ccc1OCC(O)Cn1cnc2ccccc21` (stereo not drawn), the inhibition is 4.8%.

For the compound `COc1ccc(S(=O)(=O)NCc2ccccc2OC)cc1Br`, the inhibition was 9.71%.

As for `COc1ccc(C(=O)N2CCN(Cc3cccc(OC)c3)CC2)cc1`, the inhibition is 45.7%.

Turning to `CC1=C(C(=O)OCC(C)C)C(c2cccc(OCc3ccccc3)c2)C2=C(CCCC2=O)N1` (stereo not drawn), the inhibition was 0.37%.

On to `CCCn1c(C)cc(-c2csc(NC(=O)Cc3ccsc3)n2)c1C`, for which the inhibition was 73.1% (active).

`Oc1cccc(/C=N/Nc2ccc(Cl)nn2)c1O`: the inhibition was 89.8% (active).

Take `COCCNc1cc(-c2ccc(F)cc2)nc(C)n1`: the inhibition was 14.6%.

`CC(=O)c1cccc(-c2nc(C)cc(NCc3nc4ccccc4[nH]3)n2)c1`: the inhibition is -6.7%.

In the case of `COc1ccc(CN2CCN(C(=O)c3ccc(F)cc3)CC2)cc1OC`, the inhibition was 6.68%.

For `COc1ccc(CCN2CCC(c3nc(-c4ccc5c(c4)OCO5)no3)CC2)cc1OC`, the inhibition is 7.81%.

On to `Cc1cc(OCCCCN2CCOCC2)ccc1C(C)C`, for which the inhibition is 27.1%.

Consider `c1nc(SCc2ccc3c(c2)OCO3)c2[nH]cnc2n1`, for which the inhibition is 5.04%.

Take `COCCn1nnnc1C(c1cccnc1)N1CCN(c2ccccc2OC)CC1` (stereo not drawn): the inhibition is -7.29%.

Take `O=C1NC(=O)N(c2ccccc2F)C(=O)/C1=C\c1ccco1`: the inhibition was 40%.

Regarding `CCS(=O)(=O)N1CCN(C2CCCCC2C)CC1` (stereo not drawn), the inhibition was 51.2% (active).

Regarding `COc1ccccc1CN1CC(C)OC(C)C1` (stereo not drawn), the inhibition was 82.9% (active).

Take `O=C(OCCN1CCOCC1)c1c(Cl)nc2sccn12`: the inhibition was 68.3% (active).

As to `COc1cccc(CN2CCN3C(=O)[C@H]4CCCN4C(=O)[C@H]3C2)c1`, the inhibition is -17.2%.

Turning to `CCOC(=O)c1c(NC(=O)C(C)Sc2nnc(CNC(=O)c3ccc(C)c([N+](=O)[O-])c3)n2CCc2ccccc2)sc2c1CCC2` (stereo not drawn), the inhibition was -9.22%.

Take `O=C1N=C(N2CCCC2)S/C1=C/c1ccc(-c2ccccc2[N+](=O)[O-])o1`: the inhibition is 18.4%.

For the compound `N#C/C(=C/c1ccc(-c2ccc(F)cc2)o1)C(=O)N1CCCCC1`, the inhibition was -2.65%.

With `COc1ccc(CN2CCN(Cc3cccnc3)CC2)cc1OCc1ccccc1`, the inhibition was 75.8% (active).

Turning to `CCOC(=O)c1cccc(NC(=O)COc2ccccc2Br)c1`, the inhibition was 8.75%.

On to `CCCS(=O)(=O)N1CCN(Cc2cccc(Cl)c2)CC1`, for which the inhibition is 54.8% (active).

Regarding `Cc1ccc(NC(=O)CSCC(=O)Nc2ccccc2F)cc1C`, the inhibition was 4.24%.

Consider `CCCCCOc1ccc(OC(=O)c2ccc(-c3ccc(CCC)cn3)cc2)cc1`, for which the inhibition was 57.3% (active).

Take `O=C(Cc1ccccc1[N+](=O)[O-])NNC(=O)Nc1ccccc1C(F)(F)F`: the inhibition was 13.8%.

Regarding `Oc1ccc(/C=N/Nc2ccccc2Cl)c(O)c1O`, the inhibition was 56.2% (active).

For `CCOC(=O)C1CCCN(Cc2ccc(F)cc2)C1` (stereo not drawn), the inhibition was 12.6%.

In the case of `CCOC(=O)c1c(NC(=O)COc2ccc(C)cc2Br)sc2c1CCC(C)C2` (stereo not drawn), the inhibition is 14.2%.

On to `O=C(O)C1CSC(c2cccc(I)c2)N1` (stereo not drawn), for which the inhibition was 10%.

Regarding `O=C(N/N=C/c1ccncc1)c1cnn(-c2ccccc2)c1C(F)(F)F`, the inhibition was -19.6%.

With `NS(=O)(=O)c1ccc2nc(NC(=O)COc3ccccc3)sc2c1`, the inhibition is 5.22%.

On to `CN(C)S(=O)(=O)c1ccc(C(=O)NCc2nnc(SCC(=O)N3N=C(c4cccs4)CC3c3ccc(F)cc3)n2C)cc1` (stereo not drawn), for which the inhibition is -5.15%.

`O=c1c2c(nc(SCc3ccccc3)n1-c1ccccc1)-c1ccccc1CC21CCCC1`: the inhibition is 7.99%.

Regarding `CCOc1ccc(CN2CCN(Cc3ccc(OC)c(OCC)c3)CC2)cc1`, the inhibition was 9.84%.

For the compound `COc1cc(CN2CCN(Cc3cc(OC)c(OC)cc3OC)CC2)cc(OC)c1`, the inhibition is 75.9% (active).

As for `CCOc1ccc(CN2CCN(C(=O)c3cccc(Cl)c3)CC2)cc1`, the inhibition is 58.5% (active).

Turning to `C/C(=N\N=C1\NC(=O)CC(C(=O)Nc2cccc(C(=O)O)c2)S1)c1ccccc1` (stereo not drawn), the inhibition is 7.7%.

On to `CC(C)C(=O)NC(NC(=S)Nc1ccccc1C(=O)O)C(Cl)(Cl)Cl` (stereo not drawn), for which the inhibition is 9.89%.

For the compound `CCS(=O)(=O)N1CCC(N2CC(C)CC(C)C2)CC1` (stereo not drawn), the inhibition was 31.2%.

On to `Cc1cc(C(C)(C)C)ccc1OCCOCCNCCN`, for which the inhibition is 5.37%.

As to `Cc1cccc(CN2CCN(C3CCCCC3)CC2)c1`, the inhibition was 33.7%.

Turning to `Cc1ccc(/C=C2\SC(=S)N(C(C)C(=O)O)C2=O)o1` (stereo not drawn), the inhibition was 69.4% (active).

With `CCCC(=O)N=c1sc2cc(S(C)(=O)=O)ccc2n1C`, the inhibition is 19%.

Consider `CCOc1cc2c(cc1/C=C1/NC(=O)N(CC(=O)Nc3ccccc3C)C1=O)OCO2`, for which the inhibition is 12.6%.

As to `CCC(C)(C)C(=O)N1CCN(Cc2ccc3c(c2)OCO3)CC1`, the inhibition was 9.89%.

As to `CCOC(=O)c1cc2cccnc2nc1C`, the inhibition was 12.4%.

These data come from PubChem BioAssay AID1259374 (The Scripps Research Institute Molecular Screening Center, 2018).
